Over roughly 16,000 sequences, “e-score” has its median near -0.044; the highest 2% begin near 0.38. This excerpt belongs to a sample that is enriched for the highest values.
Biological target: T1, GST-NbGlk1(82-244) (Nicotiana benthamiana)
T1 chain: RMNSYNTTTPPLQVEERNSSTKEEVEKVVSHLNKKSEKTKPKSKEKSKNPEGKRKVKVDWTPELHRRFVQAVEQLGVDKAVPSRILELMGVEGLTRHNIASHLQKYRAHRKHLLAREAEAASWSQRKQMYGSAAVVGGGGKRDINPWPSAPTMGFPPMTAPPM
Experiment: protein-binding microarray; NbGlk1 is a Golden2-like transcription factor of Nicotiana benthamiana; high values mean tight binding
Conditions: protein: recombinant; tags: GST (pTH6838); dsDNA, one strand shown
Sequence AAGGAGAT has a binding signal of 0.261 ± 0.0685 E-score. AAAGTATC showed a binding signal of 0.243 ± 0.0118 E-score. In the case of ATCCACTA, the binding signal is reported as 0.247 ± 0.0967 E-score. AATCCTTC was tested, and the binding signal was 0.265 ± 0.077 E-score. ACTCGTAA showed a binding signal of 0.247 ± 0.062 E-score. In the case of AAGAATCT, the binding signal is reported as 0.449 ± 0.0147 E-score. Sequence AATTCTCA has a binding signal of 0.243 ± 0.0881 E-score. CAAATATC showed a binding signal of 0.375 ± 0.0172 E-score. For ATATTCCA, the binding signal was 0.326 ± 0.0114 E-score. With AAGAGATC the binding signal was 0.377 ± 0.0169 E-score. With AAGATTGG the binding signal was 0.206 ± 0.0123 E-score. ATCCTGCA showed a binding signal of 0.261 ± 0.126 E-score. ATACGAAT showed a binding signal of 0.352 ± 0.0554 E-score. With ATTACACG the binding signal was 0.268 ± 0.0173 E-score. In the case of CACGATTC, the binding signal is reported as 0.3711 ± 0.000458 E-score. AAGCAAAT was tested, and the binding signal was 0.207 ± 0.0438 E-score. ATATCCAG showed a binding signal of 0.3945 ± 0.00384 E-score. AACGAATC gave a binding signal of 0.367 ± 0.0566 E-score. For ATCTCATG, the binding signal was 0.3181 ± 0.000641 E-score. For AATATATT, the binding signal was 0.285 ± 0.0974 E-score. Work on ATTCTCTA yielded a binding signal of 0.306 ± 0.094 E-score. In the case of AATATTAC, the binding signal is reported as 0.235 ± 0.084 E-score. In the case of AATCCAGC, the binding signal is reported as 0.364 ± 0.00724 E-score. Sequence ATCTTTAG has a binding signal of 0.26 ± 0.0391 E-score. With ATGATCGC the binding signal was 0.232 ± 0.0162 E-score. ACAGAAAT gave a binding signal of 0.248 ± 0.0234 E-score. In the case of ATATATTA, the binding signal is reported as 0.229 ± 0.0313 E-score. AGAGATAT showed a binding signal of 0.391 ± 0.0365 E-score. Work on AAAGCGAT yielded a binding signal of 0.215 ± 0.0733 E-score. For ATTCGCTG, the binding signal was 0.298 ± 0.0414 E-score. ATCTCGTA showed a binding signal of 0.376 ± 0.0288 E-score. ATCGAATA was tested, and the binding signal was 0.235 ± 0.0136 E-score. In the case of ACGATTCC, the binding signal is reported as 0.4 ± 0.0168 E-score. Sequence AGATCTCC has a binding signal of 0.441 ± 0.0151 E-score. Sequence AATCTGAT has a binding signal of 0.414 ± 0.0225 E-score. AATCTGAA gave a binding signal of 0.444 ± 0.0239 E-score. AGATCGGG was tested, and the binding signal was 0.239 ± 0.0369 E-score. AAGTAAAA gave a binding signal of 0.21 ± 0.144 E-score. Work on AATCCGGA yielded a binding signal of 0.42 ± 0.0333 E-score. Sequence AGATCTAT has a binding signal of 0.337 ± 0.0129 E-score. ACGCAATA was tested, and the binding signal was 0.2818 ± 0.000398 E-score. Work on ATTTTGGG yielded a binding signal of 0.2605 ± 0.000343 E-score. Sequence AATCTTTC has a binding signal of 0.387 ± 0.0286 E-score. In the case of ATATCTTG, the binding signal is reported as 0.436 ± 0.0173 E-score. For AGAATCAT, the binding signal was 0.359 ± 0.0327 E-score. With AATCATGA the binding signal was 0.254 ± 0.0429 E-score. Work on AGCGATTC yielded a binding signal of 0.253 ± 0.0595 E-score. AGTGATTC was tested, and the binding signal was 0.282 ± 0.0766 E-score. ATATATCA was tested, and the binding signal was 0.276 ± 0.0382 E-score. Work on AATCTCCG yielded a binding signal of 0.437 ± 0.00941 E-score. AGTGATAT showed a binding signal of 0.298 ± 0.0207 E-score. Work on AATCCATC yielded a binding signal of 0.367 ± 0.0565 E-score. Sequence ATGATATG has a binding signal of 0.251 ± 0.0218 E-score. AGATCCCG gave a binding signal of 0.32 ± 0.0375 E-score. ATGGGAAT was tested, and the binding signal was 0.296 ± 0.0441 E-score. With ATCCTCGA the binding signal was 0.224 ± 0.0852 E-score. With ATTGCAGA the binding signal was 0.253 ± 0.0406 E-score. AAAATATT was tested, and the binding signal was 0.3158 ± 0.000558 E-score. Work on ATCCTTTG yielded a binding signal of 0.201 ± 0.0717 E-score. Sequence CAAATCAG has a binding signal of 0.268 ± 0.0183 E-score. ATCCCAAT showed a binding signal of 0.201 ± 0.0789 E-score. For ACAATCTG, the binding signal was 0.404 ± 0.0106 E-score. With ATATCCAC the binding signal was 0.393 E-score. In the case of AATCAAGT, the binding signal is reported as 0.233 ± 0.1 E-score. For AAGATTCA, the binding signal was 0.205 ± 0.0308 E-score. AGATCTCA gave a binding signal of 0.413 ± 0.0152 E-score. AACGGAAT gave a binding signal of 0.285 ± 0.0635 E-score. Sequence ATTCTCCG has a binding signal of 0.338 ± 0.0548 E-score. CACAATCG gave a binding signal of 0.268 ± 0.00572 E-score. AAGTAATC showed a binding signal of 0.337 ± 0.0373 E-score. With ATATGCAA the binding signal was 0.29 ± 0.0125 E-score. ATTCCCCA was tested, and the binding signal was 0.256 ± 0.075 E-score. For ATATTTTA, the binding signal was 0.311 ± 0.0242 E-score. With AATCTATA the binding signal was 0.402 ± 0.0321 E-score. ATCTTGTG gave a binding signal of 0.318 ± 0.0738 E-score. For ATCCAAAA, the binding signal was 0.261 ± 0.0307 E-score. CAATCCAA was tested, and the binding signal was 0.298 ± 0.0654 E-score. For ATTCTCGG, the binding signal was 0.229 ± 0.0773 E-score. Sequence ATTACGAC has a binding signal of 0.351 ± 0.0302 E-score. ATCTTCCG was tested, and the binding signal was 0.316 ± 0.0643 E-score. In the case of ATGGATAC, the binding signal is reported as 0.25 ± 0.0455 E-score. Work on AGATCCAC yielded a binding signal of 0.287 ± 0.0119 E-score. With AAAGATAC the binding signal was 0.21 ± 0.0674 E-score. AAATTCTA showed a binding signal of 0.245 ± 0.0867 E-score. Sequence AATCGGTA has a binding signal of 0.257 ± 0.0795 E-score. Work on ATTCCGAG yielded a binding signal of 0.275 ± 0.0409 E-score. In the case of AATCCCTG, the binding signal is reported as 0.283 ± 0.0408 E-score. Sequence ACGATCCT has a binding signal of 0.272 ± 0.0244 E-score. AAAATCTA gave a binding signal of 0.4582 ± 0.0038 E-score. AATATTCG gave a binding signal of 0.258 ± 0.049 E-score. Sequence ACCGGATA has a binding signal of 0.262 ± 0.0765 E-score. In the case of ATATTCTA, the binding signal is reported as 0.25 ± 0.0067 E-score. ATACTCCA gave a binding signal of 0.208 ± 0.0394 E-score. With ATTTCTTG the binding signal was 0.258 ± 0.105 E-score. In the case of AAGGGAAT, the binding signal is reported as 0.259 ± 0.00401 E-score. In the case of AATCCATG, the binding signal is reported as 0.381 ± 0.0124 E-score. Sequence ATTCGCAG has a binding signal of 0.292 ± 0.0538 E-score. In the case of AATCGTAT, the binding signal is reported as 0.339 ± 0.0131 E-score. AAAGATTT was tested, and the binding signal was 0.427 ± 0.00822 E-score. For ATATCCGC, the binding signal was 0.4112 ± 0.0033 E-score. Work on ATATCGGA yielded a binding signal of 0.369 ± 0.015 E-score. In the case of ATTCTTGG, the binding signal is reported as 0.242 ± 0.0219 E-score. ATTGTGCG showed a binding signal of 0.2 ± 0.0823 E-score. ATCGTCAA gave a binding signal of 0.231 ± 0.0882 E-score. ATTGTGTC showed a binding signal of 0.225 ± 0.0437 E-score. With AGATCCCA the binding signal was 0.219 ± 0.0112 E-score. AATCTCAG gave a binding signal of 0.428 ± 0.00714 E-score. AGAAATCC gave a binding signal of 0.464 ± 0.00886 E-score. For ATTCTCAC, the binding signal was 0.299 ± 0.0167 E-score.

— PMC5836133, “The intracellular immune receptor Rx1 regulates the DNA-binding activity of a Golden2-like transcription factor”
